# Data as given in PubChem BioAssay (NCI).
# Several values for one entry are separate records, joined by “and”; a condition that tells them apart may be missing. Identical values can stand only once. About 83,000 compounds went through this panel and 20% of them were active in at least one assay; those are over-represented in the sample as a whole.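 Assay: single dose, 48 h. Readout: percent growth (0 = no net growth; negative = cell death). Active: <10.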 Activity calls are given as the source filed them.
# How the values were obtained:
# Assay in all cases: NCI-60 one-dose screen, 48 h (100 = growth as untreated, 0 = no growth, -100 = all killed)
# [1] = test system: NCI-H23 lung; conditions: 10 µM
# [2] = test system: NCI-H226 lung; conditions: 10 µM
# [3] = test system: HOP-62 NSCLC; conditions: 10 µM
# [4] = test system: NCI-H460 lung; conditions: 10 µM
# [5] = test system: HOP-92 NSCLC; conditions: 10 µM
# [6] = test system: NCI-H522 lung; conditions: 10 µM unless noted
# [7] = test system: A549/ATCC NSCLC; conditions: 10 µM
# [8] = test system: 786-0 renal; conditions: 10 µM
# [9] = test system: COLO 205 colon; conditions: 10 µM
SMILES,growth [1],growth [2],growth [3],growth [4],growth [5],growth [6],growth [7],growth [8],growth [9]
CO[C@H](C(=O)[C@@H](O)[C@@H](C)O)[C@@H]1Cc2cc3cc(OC4CC(OC5CC(O)C(O)C(C)O5)C(O)C(C)O4)c(C)c(O)c3c(O)c2C(=O)[C@H]1OC1CC(OC2CC(OC3CC(C)(O)C(O)C(C)O3)C(O)C(C)O2)C(O)C(C)O1 (stereo partly drawn),-28.9% (active),10.8% (inactive),7.51% (active),2.6% (active),-1.5% (active),-44.7% (active),2.67% (active),2.93% (active),-67.5% (active)
CCCC1CCC(=C2C(=O)CCC2=O)O1 (stereo not drawn),102% (inactive) and 98.7% (inactive),102% (inactive) and 108% (inactive),90.6% (inactive) and 101% (inactive),101% (inactive) and 113% (inactive),103% (inactive),121% (inactive) and 83.9% (inactive),110% (inactive) and 97.5% (inactive),105% (inactive) and 92.9% (inactive),100% (inactive) and 99.2% (inactive)
CCCCCC(C)c1ccc(O)c(C)c1 (stereo not drawn),104% (inactive),96% (inactive),98.4% (inactive),107% (inactive),98% (inactive),88.2% (inactive),113% (inactive),93.6% (inactive),111% (inactive)
Cc1cc(O)c(C(C)C)cc1Cl,106% (inactive),96.7% (inactive),95.7% (inactive),99.1% (inactive),99.9% (inactive),101% (inactive),–,101% (inactive),107% (inactive)
CCC(C)(C)c1cc(O)c(C(C)(C)CC)cc1O,38.5% (inactive),41.8% (inactive),54.8% (inactive),21.2% (inactive),-7.38% (active),–,49.9% (inactive),–,40.7% (inactive)
Nc1c2ccccc2nc2ccccc12,11.5% (inactive) and 41.9% (inactive) and 38.5% (inactive),2.61% (active) and 38.7% (inactive) and 40.4% (inactive),11.3% (inactive) and 52.2% (inactive) and 47.3% (inactive),-11.2% (active) and 2.59% (active) and 12% (inactive),69.1% (inactive) and 2.79% (active),-49% (active) and -11.2% (active) and 30.2% (inactive),-5.72% (active) and 20.6% (inactive) and 28.6% (inactive),25.5% (inactive) and 34.8% (inactive) and 50% (inactive),-73.8% (active) and 7.85% (active) and 12.6% (inactive)
NNc1c2ccccc2nc2ccccc12,47.4% (inactive),48.5% (inactive),64.6% (inactive),10% (inactive),88.1% (inactive),33.2% (inactive),23.6% (inactive),34.2% (inactive),67.6% (inactive)
Oc1ccc(N=Nc2ccccn2)c(O)c1,29.2% (inactive),21.1% (inactive),15.8% (inactive),8.17% (active),57.6% (inactive),29.3% (inactive),17.5% (inactive),10.3% (inactive),8.83% (active)
OCC1OC(n2cnc3c(=S)nc[nH]c32)C(O)C1O (stereo not drawn),104% (inactive) and 71.8% (inactive),100% (inactive) and 63.7% (inactive),115% (inactive) and 53.9% (inactive),113% (inactive) and 62% (inactive),56.6% (inactive) and 61.8% (inactive),77.3% (inactive) and 3.94% (active),99.6% (inactive) and 101% (inactive),100% (inactive) and 35.1% (inactive),116% (inactive) and 47.5% (inactive)
O=[N+]([O-])C1=C(c2ccccc2)SC=C(c2ccccc2)S1,79.3% (inactive),74% (inactive),74.1% (inactive),67.3% (inactive),65.9% (inactive),42% (inactive),62.4% (inactive),95.4% (inactive),86.9% (inactive)
O=C1C=C(O)c2ccccc2C1=O.[Ag],91.8% (inactive),–,98.3% (inactive),94.7% (inactive),–,-34.4% (active),–,104% (inactive),78.8% (inactive)
CCCCCCCCCCCCSC(=NC)NC,35.4% (inactive) and 54.9% (inactive),66.3% (inactive) and 79.1% (inactive),76.3% (inactive) and 87.2% (inactive),4.19% (active) and 42.7% (inactive),-1.15% (active) and 36% (inactive),57.7% (inactive) and 85% (inactive),64.4% (inactive) and 87.7% (inactive),-23.8% (active) and 62.9% (inactive),-85.4% (active) and -86.3% (active)
C[n+]1c2cc(N)ccc2cc2ccc(N)cc21,–,-14.9% (active) [middle of 4 runs],–,–,43.9% (inactive) and 8.02% (active) and -29.2% (active),–,–,–,–
O=C(Nc1ccc(C(=O)O)c(O)c1)c1ccccc1,104% (inactive) and 97.9% (inactive),101% (inactive),95.3% (inactive) and 91.7% (inactive),109% (inactive),81.4% (inactive) and 103% (inactive),93.3% (inactive) and 89.8% (inactive),101% (inactive) and 95.6% (inactive),109% (inactive) and 97% (inactive),102% (inactive) and 130% (inactive)
